The nature of test [1]: NCI Yeast Anticancer Drug Screen. Data for the rad50 strain (AID 155).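 Note: 0% = growth of vehicle-only cultures of the same strain.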 Conditions: S. cerevisiae rad50 strain growth inhibition, active compounds read high; at 50.0 µM unless noted. Put shortly: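 Growth of the mutant yeast was measured after compound exposure and referenced to vehicle-treated cultures.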
The nature of test [2]: NCI Yeast Anticancer Drug Screen. Data for the mec2-1 strain (AID 157). Particulars: S. cerevisiae mec2-1 strain, active compounds read high; at 50.0 µM unless noted. Put shortly:
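mec2-1 yeast strain, carrying an alteration in DNA damage repair or cell cycle control, was exposed to compounds; growth inhibition was measured relative to vehicle-treated controls.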

A short description of test [3]: NCI Yeast Anticancer Drug Screen. Data for the sgs1 mgt1 strain (AID 161).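 Note: 0% = growth of cultures given vehicle only.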 Conditions: S. cerevisiae sgs1 mgt1 strain, active compounds read high; at 50.0 µM unless noted. Put shortly:
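Growth of a repair-deficient yeast mutant was monitored after compound treatment and expressed as inhibition relative to vehicle-treated cultures.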

Test [4] can be described thus: NCI Yeast Anticancer Drug Screen. Data for the cln2 rad14 strain (AID 165).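 Note: 0% = growth equal to vehicle treated cultures.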 Particulars: S. cerevisiae cln2 rad14 strain, active compounds read high; at 50.0 µM unless noted. In a few lines:
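Yeast carrying cln2 and rad14 alterations (cell cycle control and DNA damage repair) were exposed to compounds. Growth inhibition was measured against vehicle-treated controls.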

Test [5] can be described thus: NCI Yeast Anticancer Drug Screen. Data for the bub3 strain (AID 167). Particulars: S. cerevisiae bub3 mutant strain, active compounds read high; at 50.0 µM unless noted. Put shortly:
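Whole-cell yeast assay. The mutant strain was incubated with compounds, and growth inhibition was determined by comparison with vehicle-treated cells.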

Test [6] in a line: NCI Yeast Anticancer Drug Screen. Data for the mlh1 rad18 strain (AID 175). Particulars: S. cerevisiae mlh1 rad18 strain growth inhibition, active compounds read high; at 50.0 µM unless noted. Put shortly:
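Growth inhibition of the yeast strain was measured after compound exposure and expressed relative to vehicle-treated controls. The strain carries defined defects in DNA damage repair.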

The panel holds about 79,000 compounds, 15% with a hit somewhere; the sample as a whole holds those more often. Unmarked numbers belong to inactive results. The source made the active and inactive calls. Cut-off read from the data, not from the text of the source: active = growth inhibition above about 70%; inactive = the rest.

Here are results for 20 molecules from PubChem BioAssay (NCI).

As to `Cc1ccc(OCC(=O)O)c(Cl)c1`, the growth inhibition is -1.9% in test [1]; -1.9% in test [2]; 0.65% in test [3]; -22.4% in test [4]; 17.4% in test [5]; 2.3% in test [6].
Regarding `CC(N)C(=O)NO` (stereo not given), the growth inhibition in test [1] was -20.4%; in test [2], -24.6%; in test [3], -16.2%; in test [4] it was -40.6%; in test [5], 4.85%; in test [6], -36%.
For `CC1CCCCN1C(=O)Nc1ccc(Cl)cc1[N+](=O)[O-]` (stereo not given), the growth inhibition in test [1] was 9.3%; in test [2], 44.2%; in test [3], 29.6%; in test [4] it was -15.6%; in test [5], 64.3%; in test [6] it was 42.4%.
`Cc1cc(C)c(S)c(C)c1.[Cu+2]`: the growth inhibition in test [1] was -29.1%; in test [2] it was -10.3%; in test [3] it was -5.85%; in test [4], -53.2%; in test [5] it was -28.9%; in test [6], -2.55%.
In the case of `CCOc1cc(C=O)c2c(ccc3ccc(OC)c(OC)c32)c1OC`, the growth inhibition in test [1] was 86.5% (active); in test [2], 90.8% (active); in test [3], 84.7% (active); in test [4], 83.5% (active); in test [5], 82.4% (active); in test [6], -11.8%.
As to `CC1OC(n2cnc3c(NC(=O)c4ccccc4)ncnc32)C(O)C2OC12` (stereo not given), the growth inhibition in test [1] is -1.15%; in test [2], -3.05%; in test [3], 8.75%; in test [4], 13.4%; in test [5] it was 2.95%; in test [6] it was 14.8%.
As to `CC(=O)Nc1ccc(C2NCc3cnc(C)nc3N2)cc1` (stereo not given), the growth inhibition was 0.35% in test [1]; -0.75% in test [2]; 0.15% in test [3]; -6.95% in test [4]; 10.2% in test [5]; 0.95% in test [6].
With `CC1(C)CSCC(C)(C)C(=N/N)/C1=N\N`, the growth inhibition is 6.95% in test [1]; 22.7% in test [2]; -8.35% in test [3]; 4.35% in test [4]; -33% in test [5]; -41.3% in test [6].
As to `O=C(Nc1ccc(Nc2ccc3c(c2)C(=O)c2ccccc2C3=O)c2c1C(=O)c1ccccc1C2=O)c1ccccc1`, the growth inhibition in test [1] is -35.7%; in test [2], -15.2%; in test [3] it was -15.3%; in test [4], -36.7%; in test [5], -15.2%; in test [6], -25.6%.
Regarding `O=C(O)C(NCCCCCNC(C(=O)O)c1ccccc1)c1ccccc1` (stereo not given), the growth inhibition is 15.8% in test [1]; 21.2% in test [2]; 15.9% in test [3]; 24.9% in test [4]; 13.9% in test [5]; 24.6% in test [6].
On to `OCC(O)Cc1ccccc1` (stereo not given), for which the growth inhibition in test [1] is -7%; in test [2] it was -12.8%; in test [3] it was 3.2%; in test [4] it was -13.1%; in test [5], -1.8%; in test [6], 5.05%.
As to `O=C(O)C1(C(=O)O)CCCCC1.[NH2-].[NH2-].[Pt+2]`, the growth inhibition was 2.65% in test [1]; 17.5% in test [2]; 1.6% in test [3]; 22.2% in test [4]; 7.6% in test [5]; 15.8% in test [6].
On to `CCc1ccc2nccc(NCCCN(C)C)c2c1[N+](=O)[O-]`, for which the growth inhibition in test [1] is 3.55%; in test [2] it was -13.4%; in test [3], 6.7%; in test [4] it was 15.2%; in test [5], -17.7%; in test [6], 13.5%.
On to `Nc1nc(CCCCc2ccc(NC(=O)CBr)cc2)c(CCCCc2ccccc2)c(=O)[nH]1`, for which the growth inhibition in test [1] is 27.6%; in test [2] it was 11.3%; in test [3] it was 34.7%; in test [4], 24.8%; in test [5], -3.1%; in test [6] it was 11.4%.
Consider `COC(=O)C(=O)C1(c2ccccc2)C(=O)C(c2ccccc2)=CC1O` (stereo not given), for which the growth inhibition is 15.3% in test [1]; 10.5% in test [2]; 10.1% in test [3]; 0.7% in test [4]; 8.4% in test [5]; 18.6% in test [6].
`CC1=NC(C)(C)N(O)C1(C)C`: the growth inhibition in test [1] was -21.9%; in test [2] it was -4.3%; in test [3] it was -3.05%; in test [4], -0.8%; in test [5], -9%; in test [6], -53.5%.
For `CCN(CC)CC(C)O` (stereo not given), the growth inhibition in test [1] is 39.7%; in test [2], 13.2%; in test [3] it was 21%; in test [4] it was -26.9%; in test [5], -9.45%; in test [6], 30.6%.
Regarding `CCN(CC)c1nc(Cl)nc(Nc2ccc3cc(-c4ccccc4)c(=O)oc3c2)n1`, the growth inhibition in test [1] is -9.15%; in test [2], -24.9%; in test [3], -8.1%; in test [4], 8.05%; in test [5], -12.7%; in test [6], -7.25%.
On to `COC1CC(OC2CCC3(C)C(CCC45CCC(C6=CC(=O)OC6)C(C)(CCC43)C5=O)C2)OC(C)C1O` (stereo not given), for which the growth inhibition is 22.4% in test [1]; -11.7% in test [2]; 2.6% in test [3]; 17.6% in test [4]; 12.8% in test [5]; -17.9% in test [6].
Consider `CC[N+]1(CC)CCOC(=O)C1`, for which the growth inhibition in test [1] was -15.8%; in test [2], -2.6%; in test [3] it was -3.9%; in test [4], 22.9%; in test [5], -19.4%; in test [6], -26.9%.
